# Measured values from the supplement of paper PMC10849652.
# The full data set covers some 7,900 targets. This sample favours those with a hit. About 0.6% of all pairs of compound and target were hits.
# Key:
# Assay in all cases: log2 fold change, soluble protein after heating vs DMSO (PISA); higher = thermal stabilisation; K562 cells, 10 uM, 30 min; active = over 0.2 and 3.5 SD of the protein, either way, in both replicates (recomputed)
# [1] = compound: CC[C@@H]1C(=O)N(C)c2cnc(Nc3ccc(C(=O)NC4CCN(C)CC4)cc3OC)nc2N1C1CCCC1
# How it was run: (§1)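 K562 cells at 2×10^6 cells/mL were given 10 μM compound for 30 min. Aliquots then went through 3 min of heating across 48°C-58°C, were pooled, and were extracted in PBS with 0.5% NP-40 at 4°C, and the supernatant after 21,000xg for 90 min was quantified by TMTpro 16plex LC-MS/MS with channel sums equalised. Thermal stability relative to control samples, from duplicates, is given as log2 fold change.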
# volasertib = compound: CC[C@@H]1C(=O)N(C)c2cnc(Nc3ccc(C(=O)N[C@H]4CC[C@H](N5CCN(CC6CC6)CC5)CC4)cc3OC)nc2N1C(C)C [volasertib]
# How it was run: as §1
# [2] = compound: CC[C@H](C)N1C=C(C2=C(C=C(C=C21)C3=CN=C(C=C3)N4CCNCC4)C(=O)NCC5=C(C=C(NC5=O)C)C)C
# How it was run: as §1
# epoxomicin = compound: CC[C@H](C)[C@@H](C(=O)N[C@@H]([C@@H](C)O)C(=O)N[C@@H](CC(C)C)C(=O)[C@]1(CO1)C)NC(=O)[C@H]([C@@H](C)CC)N(C)C(=O)C [epoxomicin]
# How it was run: as §1
# [3] = compound: CCn1c(C(=O)N(C2CC2)C2CC2)cc2c3c(ncn3C)c(Nc3cc(C)n(C)n3)nc21
# How it was run: as §1
# [4] = compound: CCn1cc(-c2ccnc3[nH]c(-c4cccc(CN(C)C)c4)cc23)c(-c2ccc(NC(=O)N(C)C)cc2)n1
# How it was run: as §1
# [5] = compound: CN(C)CC(=O)Nc1ccc2[nH]c(=O)c3ccccc3c2c1
# How it was run: as §1
# rosiglitazone = compound: CN(CCOC1=CC=C(C=C1)C[C@H]2C(=O)NC(=O)S2)C3=CC=CC=N3 (racemic) [rosiglitazone]
# How it was run: as §1
# [6] = compound: CN1C2=C(C3=C1C(=O)N(N=C3)CC4=CC(=CC=C4)N)SC(=C2)S(=O)C
# How it was run: as §1
# [7] = compound: CN1CCC(CNc2ccc3ncc(-c4cccc(OC(F)(F)F)c4)n3n2)CC1
# How it was run: as §1
# saracatinib = compound: CN1CCN(CCOc2cc(OC3CCOCC3)c3c(Nc4c(Cl)ccc5c4OCO5)ncnc3c2)CC1 [saracatinib]
# How it was run: as §1
# sotrastaurin = compound: CN1CCN(c2nc(C3=C(c4c[nH]c5ccccc45)C(=O)NC3=O)c3ccccc3n2)CC1 [sotrastaurin]
# How it was run: as §1
# alvocidib = compound: CN1CC[C@H](c2c(O)cc(O)c3c(=O)cc(-c4ccccc4Cl)oc23)[C@H](O)C1 [alvocidib]
# How it was run: as §1
# Tubastatin A = compound: CN1CCc2c(c3ccccc3n2Cc2ccc(C(=O)NO)cc2)C1 [Tubastatin A]
# How it was run: as §1
# [8] = compound: CNC(=O)C1=CC=CC=C1NC2=NC(=NC=C2Cl)NC3=C(C=C(C=C3)N4CCOCC4)OC
# How it was run: as §1
# defactinib = compound: CNC(=O)c1ccc(Nc2ncc(C(F)(F)F)c(NCc3nccnc3N(C)S(C)(=O)=O)n2)cc1 [defactinib]
# How it was run: as §1
# rucaparib = compound: CNCc1ccc(-c2[nH]c3cc(F)cc4c3c2CCNC4=O)cc1 [rucaparib]
# How it was run: as §1
# [9] = compound: CNc1nc(-c2ccc3c(N)n[nH]c3c2)cc(N2C[C@@H](C(=O)NC3CCCCC3)CC[C@H]2C)n1
# How it was run: as §1
# encorafenib = compound: COC(=O)N[C@@H](C)CNc1nccc(-c2cn(C(C)C)nc2-c2cc(Cl)cc(NS(C)(=O)=O)c2F)n1 [encorafenib]
# How it was run: as §1
# [10] = compound: COC(=O)[C@H](CCSC)NC(=O)C1=C(C=C(C=C1)NC[C@H](CS)N)C2=CC=CC=C2
# How it was run: as §1
# Sequence of UniProt P98170 (P98170 whole entry, looked up): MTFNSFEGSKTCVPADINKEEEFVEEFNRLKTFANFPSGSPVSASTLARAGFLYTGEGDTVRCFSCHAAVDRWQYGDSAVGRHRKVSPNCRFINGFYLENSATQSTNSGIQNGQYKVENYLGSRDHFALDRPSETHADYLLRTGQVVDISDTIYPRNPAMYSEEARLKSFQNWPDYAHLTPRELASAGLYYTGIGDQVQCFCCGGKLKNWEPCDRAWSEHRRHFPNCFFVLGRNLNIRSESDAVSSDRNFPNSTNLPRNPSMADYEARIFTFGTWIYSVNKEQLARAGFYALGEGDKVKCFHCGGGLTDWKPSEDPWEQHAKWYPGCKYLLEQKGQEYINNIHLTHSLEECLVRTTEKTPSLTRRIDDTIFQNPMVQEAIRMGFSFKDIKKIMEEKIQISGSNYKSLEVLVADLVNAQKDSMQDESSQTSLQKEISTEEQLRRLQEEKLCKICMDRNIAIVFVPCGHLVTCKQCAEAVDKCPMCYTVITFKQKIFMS
# Sequence of UniProt Q92890 (Q92890 whole entry, looked up): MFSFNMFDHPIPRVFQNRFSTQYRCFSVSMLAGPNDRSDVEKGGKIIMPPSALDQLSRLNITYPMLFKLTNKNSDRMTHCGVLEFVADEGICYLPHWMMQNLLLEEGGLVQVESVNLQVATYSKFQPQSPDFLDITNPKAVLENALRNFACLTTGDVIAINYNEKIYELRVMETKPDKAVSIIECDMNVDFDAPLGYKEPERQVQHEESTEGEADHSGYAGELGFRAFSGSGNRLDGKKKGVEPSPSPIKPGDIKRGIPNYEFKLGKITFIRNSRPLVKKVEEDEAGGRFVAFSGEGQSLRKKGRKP
# Sequence of UniProt Q9H267 (Q9H267 whole entry, looked up): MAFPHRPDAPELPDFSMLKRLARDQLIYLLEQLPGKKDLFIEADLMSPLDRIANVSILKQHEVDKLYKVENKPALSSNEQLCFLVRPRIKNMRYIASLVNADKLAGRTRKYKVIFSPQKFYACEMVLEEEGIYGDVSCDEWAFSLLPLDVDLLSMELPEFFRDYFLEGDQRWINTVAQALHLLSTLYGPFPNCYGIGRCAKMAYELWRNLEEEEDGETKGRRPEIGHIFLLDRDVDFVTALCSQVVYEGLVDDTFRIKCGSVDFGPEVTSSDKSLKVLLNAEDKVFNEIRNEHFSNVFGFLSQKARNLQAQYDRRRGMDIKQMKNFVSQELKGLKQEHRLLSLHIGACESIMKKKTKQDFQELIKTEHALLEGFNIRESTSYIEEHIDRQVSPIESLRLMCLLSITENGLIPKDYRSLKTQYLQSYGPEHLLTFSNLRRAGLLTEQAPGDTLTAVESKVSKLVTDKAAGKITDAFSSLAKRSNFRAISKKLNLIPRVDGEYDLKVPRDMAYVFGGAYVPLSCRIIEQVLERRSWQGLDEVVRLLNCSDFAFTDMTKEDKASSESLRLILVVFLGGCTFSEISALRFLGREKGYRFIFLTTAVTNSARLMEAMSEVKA
# Sequence of UniProt Q7Z3J2 (Q7Z3J2 whole entry, looked up): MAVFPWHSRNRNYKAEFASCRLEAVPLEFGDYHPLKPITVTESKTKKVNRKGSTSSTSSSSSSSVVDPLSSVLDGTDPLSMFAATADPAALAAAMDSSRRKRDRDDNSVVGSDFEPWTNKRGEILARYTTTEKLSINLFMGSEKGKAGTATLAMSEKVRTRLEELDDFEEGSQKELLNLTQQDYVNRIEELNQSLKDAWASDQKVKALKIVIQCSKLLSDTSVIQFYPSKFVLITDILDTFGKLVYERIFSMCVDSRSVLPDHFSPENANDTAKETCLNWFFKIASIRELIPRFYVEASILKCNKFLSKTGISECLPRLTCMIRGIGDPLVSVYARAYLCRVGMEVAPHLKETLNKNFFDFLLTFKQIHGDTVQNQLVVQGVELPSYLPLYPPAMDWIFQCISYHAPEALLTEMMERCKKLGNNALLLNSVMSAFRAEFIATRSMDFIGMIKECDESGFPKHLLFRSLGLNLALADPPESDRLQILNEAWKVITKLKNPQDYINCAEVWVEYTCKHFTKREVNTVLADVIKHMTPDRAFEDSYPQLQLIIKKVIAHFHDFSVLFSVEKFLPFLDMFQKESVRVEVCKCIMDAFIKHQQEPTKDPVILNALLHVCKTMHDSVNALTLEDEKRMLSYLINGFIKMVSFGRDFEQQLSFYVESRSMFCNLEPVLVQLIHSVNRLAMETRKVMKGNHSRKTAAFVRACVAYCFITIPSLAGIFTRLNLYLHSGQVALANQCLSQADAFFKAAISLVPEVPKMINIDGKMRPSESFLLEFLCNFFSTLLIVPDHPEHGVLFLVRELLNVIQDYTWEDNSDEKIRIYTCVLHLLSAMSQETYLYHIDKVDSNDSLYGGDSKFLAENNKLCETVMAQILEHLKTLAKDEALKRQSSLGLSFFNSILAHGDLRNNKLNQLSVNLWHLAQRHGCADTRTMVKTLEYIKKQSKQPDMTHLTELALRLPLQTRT
# Sequence of UniProt Q96LJ8 (Q96LJ8 whole entry, looked up): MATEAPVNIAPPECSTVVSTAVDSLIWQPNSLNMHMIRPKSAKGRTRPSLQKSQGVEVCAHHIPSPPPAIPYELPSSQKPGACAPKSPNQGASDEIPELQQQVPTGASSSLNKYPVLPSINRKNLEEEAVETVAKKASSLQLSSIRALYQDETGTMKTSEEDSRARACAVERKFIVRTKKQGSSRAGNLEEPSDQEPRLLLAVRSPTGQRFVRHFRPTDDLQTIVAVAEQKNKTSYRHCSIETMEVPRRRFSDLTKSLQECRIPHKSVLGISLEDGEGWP
# Sequence of UniProt Q9BVJ6 (Q9BVJ6 whole entry, looked up): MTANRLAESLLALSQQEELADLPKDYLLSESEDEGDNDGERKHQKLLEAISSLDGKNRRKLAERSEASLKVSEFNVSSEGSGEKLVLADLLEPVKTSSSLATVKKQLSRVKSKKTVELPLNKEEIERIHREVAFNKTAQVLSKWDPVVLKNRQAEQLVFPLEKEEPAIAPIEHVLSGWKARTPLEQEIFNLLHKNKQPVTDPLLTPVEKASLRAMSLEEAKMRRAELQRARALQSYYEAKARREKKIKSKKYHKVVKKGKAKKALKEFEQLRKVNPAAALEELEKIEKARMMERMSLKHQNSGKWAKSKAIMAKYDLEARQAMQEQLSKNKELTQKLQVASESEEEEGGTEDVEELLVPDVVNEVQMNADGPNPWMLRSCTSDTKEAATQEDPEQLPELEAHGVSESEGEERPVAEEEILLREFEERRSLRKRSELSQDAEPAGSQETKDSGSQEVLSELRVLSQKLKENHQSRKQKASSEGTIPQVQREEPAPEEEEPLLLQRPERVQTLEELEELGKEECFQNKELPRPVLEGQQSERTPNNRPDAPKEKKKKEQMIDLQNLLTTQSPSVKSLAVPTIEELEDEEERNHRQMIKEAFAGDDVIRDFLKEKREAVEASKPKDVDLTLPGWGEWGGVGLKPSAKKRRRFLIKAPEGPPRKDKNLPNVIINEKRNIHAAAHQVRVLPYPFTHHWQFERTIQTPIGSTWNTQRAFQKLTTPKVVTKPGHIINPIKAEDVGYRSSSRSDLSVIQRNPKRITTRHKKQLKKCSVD
# Sequence of UniProt O95379 (O95379 whole entry, looked up): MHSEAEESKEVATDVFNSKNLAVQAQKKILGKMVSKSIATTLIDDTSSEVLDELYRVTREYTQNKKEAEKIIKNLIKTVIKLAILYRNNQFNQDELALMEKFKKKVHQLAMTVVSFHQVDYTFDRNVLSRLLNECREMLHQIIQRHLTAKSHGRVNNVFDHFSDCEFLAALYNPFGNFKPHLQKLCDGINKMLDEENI
# Sequence of UniProt Q9UID3 (Q9UID3 whole entry, looked up): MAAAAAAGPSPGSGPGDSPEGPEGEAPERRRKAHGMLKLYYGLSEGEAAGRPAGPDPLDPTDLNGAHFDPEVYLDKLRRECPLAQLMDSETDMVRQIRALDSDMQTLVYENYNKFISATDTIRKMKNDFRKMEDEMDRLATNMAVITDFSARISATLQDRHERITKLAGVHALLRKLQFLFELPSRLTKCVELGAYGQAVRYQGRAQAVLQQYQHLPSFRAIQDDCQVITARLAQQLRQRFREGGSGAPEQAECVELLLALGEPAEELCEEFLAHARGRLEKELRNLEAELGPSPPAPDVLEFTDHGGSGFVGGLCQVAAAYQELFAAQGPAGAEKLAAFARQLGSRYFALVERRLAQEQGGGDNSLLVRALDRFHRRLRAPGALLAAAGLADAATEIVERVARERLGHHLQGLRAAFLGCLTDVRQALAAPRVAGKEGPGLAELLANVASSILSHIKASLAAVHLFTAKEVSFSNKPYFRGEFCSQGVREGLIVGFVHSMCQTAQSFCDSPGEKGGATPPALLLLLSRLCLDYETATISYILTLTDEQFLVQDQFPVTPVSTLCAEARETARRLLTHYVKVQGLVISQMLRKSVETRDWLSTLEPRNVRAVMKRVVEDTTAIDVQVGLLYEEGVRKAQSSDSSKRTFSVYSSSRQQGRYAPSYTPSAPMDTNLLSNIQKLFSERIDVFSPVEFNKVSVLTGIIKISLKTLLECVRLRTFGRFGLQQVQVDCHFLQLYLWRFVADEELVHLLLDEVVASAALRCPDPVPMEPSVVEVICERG
Target,log2 fold change [1],log2 fold change (volasertib),log2 fold change [2],log2 fold change (epoxomicin),log2 fold change [3],log2 fold change [4],log2 fold change [5],log2 fold change (rosiglitazone),log2 fold change [6],log2 fold change [7],log2 fold change (saracatinib),log2 fold change (sotrastaurin),log2 fold change (alvocidib),log2 fold change (Tubastatin A),log2 fold change [8],log2 fold change (defactinib),log2 fold change (rucaparib),log2 fold change [9],log2 fold change (encorafenib),log2 fold change [10]
UBA6,-0.139 (inactive),-0.189 (inactive),0.057 (inactive),0.029 (inactive),-0.008 (inactive),-0.031 (inactive),0.033 (inactive),0.016 (inactive),0 (inactive),0.001 (inactive),-0.006 (inactive),-0.125 (inactive),-0.08 (inactive),-0.047 (inactive),0.041 (inactive),-0.089 (inactive),0.024 (inactive),0.011 (inactive),0.049 (inactive),-0.032 (inactive)
UTP14A (UniProt Q9BVJ6),0.092 (inactive),0.176 (inactive),0.028 (inactive),-0.144 (inactive),0.028 (inactive),0.106 (inactive),-0.136 (inactive),-0.106 (inactive),0.263 (inactive),0.106 (inactive),-0.023 (inactive),-0.017 (inactive),0.077 (inactive),0.163 (inactive),0.024 (inactive),0.055 (inactive),0.15 (inactive),0.066 (inactive),0.124 (inactive),0.021 (inactive)
UBXN10 (UniProt Q96LJ8),-0.057 (inactive),-0.319 (inactive),0.156 (inactive),0.127 (inactive),0.034 (inactive),0.014 (inactive),-0.088 (inactive),0.009 (inactive),0.087 (inactive),-0.103 (inactive),0.111 (inactive),0.122 (inactive),-0.021 (inactive),0.036 (inactive),-0.152 (inactive),0.254 (inactive),-0.05 (inactive),-0.049 (inactive),-0.074 (inactive),0.014 (inactive)
XIAP (UniProt P98170),-0.135 (inactive),-0.457 (active),0.094 (inactive),0 (inactive),-0.029 (inactive),0 (inactive),0.071 (inactive),0.043 (inactive),-0.101 (inactive),-0.131 (inactive),-0.149 (inactive),-0.119 (inactive),-0.108 (inactive),0.002 (inactive),-0.033 (inactive),-0.12 (inactive),0.107 (inactive),-0.075 (inactive),0.081 (inactive),0.033 (inactive)
TNFAIP8 isoform 4 (UniProt O95379),-0.015 (inactive),-0.414 (inactive),0.053 (inactive),0.041 (inactive),0.07 (inactive),-0.088 (inactive),0.022 (inactive),0.001 (inactive),-0.084 (inactive),-0.125 (inactive),0.009 (inactive),-0.125 (inactive),-0.072 (inactive),0.083 (inactive),-0.046 (inactive),-0.033 (inactive),-0.04 (inactive),-0.064 (inactive),-0.016 (inactive),-0.015 (inactive)
VPS33B (UniProt Q9H267),-0.129 (inactive),-0.378 (inactive),0.284 (active),0.022 (inactive),-0.065 (inactive),-0.039 (inactive),0.048 (inactive),0.073 (inactive),0.091 (inactive),-0.218 (inactive),-0.088 (inactive),-0.117 (inactive),-0.008 (inactive),0.039 (inactive),-0.071 (inactive),-0.078 (inactive),0.196 (inactive),0.052 (inactive),0.111 (inactive),-0.058 (inactive)
VPS35L (UniProt Q7Z3J2),0.021 (inactive),-0.365 (active),-0.038 (inactive),0.003 (inactive),-0.014 (inactive),0.071 (inactive),0.005 (inactive),0.072 (inactive),-0.076 (inactive),-0.099 (inactive),0.013 (inactive),-0.141 (inactive),0.17 (inactive),-0.015 (inactive),-0.016 (inactive),-0.081 (inactive),0.018 (inactive),0.045 (inactive),-0.001 (inactive),-0.037 (inactive)
UFD1 isoform 1 (UniProt Q92890),-0.009 (inactive),0.021 (inactive),0.008 (inactive),0.063 (inactive),-0.021 (inactive),0.063 (inactive),0.003 (inactive),0.008 (inactive),-0.045 (inactive),-0.015 (inactive),0.008 (inactive),0.005 (inactive),-0.021 (inactive),0.027 (inactive),-0.022 (inactive),-0.013 (inactive),-0.02 (inactive),-0.054 (inactive),-0.004 (inactive),0 (inactive)
VPS51 (UniProt Q9UID3),-0.028 (inactive),-0.335 (active),-0.036 (inactive),-0.015 (inactive),-0.033 (inactive),0.003 (inactive),0.032 (inactive),0.016 (inactive),0.094 (inactive),-0.135 (inactive),-0.029 (inactive),-0.097 (inactive),-0.113 (inactive),0.029 (inactive),-0.011 (inactive),-0.056 (inactive),0.041 (inactive),-0.034 (inactive),0.046 (inactive),0.002 (inactive)
